Test results published in PubChem BioAssay AID493168 (National Center for Advancing Translational Sciences (NCATS), 2011).
Records with an inconclusive call do not appear. The source made the active and inactive calls. Calls follow the shape of the dose curve; as a rule, active = well fitted inhibition curve with a large enough effect; inconclusive = small, poorly fitted or top-dose-only effect, or effect the other way; inactive = flat fitted curve, though single readings scatter.

The molecules below were run against Ubiquitin carboxyl-terminal hydrolase 2 (Homo sapiens) (UniProt O75604) (assay: Confirmation Assay for Inhibitors of Ubiquitin-specific Protease USP2a Using CHOP2 as the Reporter). Conditions: USP2 core, Ub-CHOP2 coupled reporter fluorescence; series mostly up to 38.3 µM; activity change, negative = inhibition: at the top concentration.
Ubiquitin carboxyl-terminal hydrolase 2 (Homo sapiens), sequence (O75604 whole entry, looked up): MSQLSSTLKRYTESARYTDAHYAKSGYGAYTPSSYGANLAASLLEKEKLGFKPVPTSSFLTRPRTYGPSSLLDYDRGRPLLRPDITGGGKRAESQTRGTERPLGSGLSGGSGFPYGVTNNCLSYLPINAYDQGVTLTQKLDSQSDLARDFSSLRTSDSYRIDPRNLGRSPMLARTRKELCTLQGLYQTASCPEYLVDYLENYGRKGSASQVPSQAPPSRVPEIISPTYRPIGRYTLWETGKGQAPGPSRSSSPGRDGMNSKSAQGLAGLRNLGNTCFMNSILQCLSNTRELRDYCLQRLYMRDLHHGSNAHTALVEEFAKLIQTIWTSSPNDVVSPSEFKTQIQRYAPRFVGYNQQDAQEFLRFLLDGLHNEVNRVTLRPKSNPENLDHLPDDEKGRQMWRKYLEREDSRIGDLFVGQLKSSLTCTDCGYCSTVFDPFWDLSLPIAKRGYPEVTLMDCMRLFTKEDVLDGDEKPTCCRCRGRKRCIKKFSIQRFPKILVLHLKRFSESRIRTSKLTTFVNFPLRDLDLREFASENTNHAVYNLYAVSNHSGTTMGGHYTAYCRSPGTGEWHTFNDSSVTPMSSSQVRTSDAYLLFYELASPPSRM
Method in brief: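 Ub-CHOP2 cleavage coupled to reporter activation was read by fluorescence after 60 min at RT, with 25 nM final Ub-CHOP2 and substrate. Enzyme (10 nM final USP2 core) first sat 30 min with compound; data were normalized to NEM and fitted to concentration-response curves.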
Also: nearly all actives have a fitted effect of over 55% in size.
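For activity change, negative = inhibition in this document: plate controls were DMSO wells for no effect and full inhibition by NEM control for full effect.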
Potency is read from the fitted curve at half-maximal effect.

Activity change, negative = inhibition, inactive:
CSc1ncccc1C(=O)OCC(=O)N1CCOCC1 -1.33%
CCOC(=O)CCCNC(=O)COC(=O)c1cccc(C)c1O -4.65%
c1ccc(-c2ccccc2OCCCN2CCOCC2)cc1 -6.11%
Cn1nnnc1Sc1ncnc2scc(-c3ccc4c(c3)OCO4)c12 -2.78%
COc1ccc(-c2cc(C(F)(F)F)nc(S(C)(=O)=O)n2)cc1 -3.75%
COc1ccc(NC(=O)CSc2nnc(-c3ccccc3Cl)n2Cc2ccco2)c(OC)c1 0.298%
CNS(=O)(=O)c1cccc(C(=O)OCC(=O)c2cc(C)n(-c3ccc4c(c3)OCO4)c2C)c1 -4.53%
COc1ccc(/C=N/NC(=O)c2nn(-c3ccccc3)c(=O)c3c(N)scc23)cc1 -4.38%
O=c1oc2ccccc2n1Cn1c(=O)oc2ccccc21 2.63%
COc1ccc(-n2c(O)c(/C=N/n3cnnc3)c3ccccc3c2=O)cc1 3.94%
C=CC[C@H](CC(=O)N[C@H](CO)Cc1ccccc1)C(=O)N[C@@H](COC(=O)[C@@H](CC=C)CC(=O)OC(C)(C)C)Cc1c[nH]c2ccccc12 -11.8%
COc1cc2cc(CN(CCN3CCCC3)C(=O)Nc3ccc(F)cc3)c(=O)[nH]c2cc1OC -7.19%
CCOc1ccc2[nH]c(=O)c(CN(CCc3ccccc3)C(=O)c3cnccn3)cc2c1 -3.4%
CN1CCN(Cc2c(O)ccc3c(=O)c(Oc4ccccc4Cl)c(C(F)(F)F)oc23)CC1 4.61%
CC(=O)N1c2c(cc(Br)cc2S(=O)(=O)NCc2cccnc2)CC1C (centres undefined) 2.31%
CC(C)(C)C1CCC(=NNC(=O)CN(c2ccccc2)S(C)(=O)=O)CC1 (centres undefined) -1.87%
Cc1ccc(S(=O)(=O)N2CCOCC2)cc1NC(=O)CN1C(=O)NC(C)(c2ccc(Cl)cc2Cl)C1=O (centres undefined) 4.88%
NC(=O)CC(NC(=O)Cc1ccc(Br)cc1)c1ccc(N2CCC(Cc3ccccc3)CC2)c([N+](=O)[O-])c1 (centres undefined) -0.26%
COc1cc(NC(=O)COC(=O)CSc2ccccc2F)c(C)cc1[N+](=O)[O-] -2.68%
CCN(Cc1ccncc1)C(=O)c1cccs1 -0.752%
O=C(NCCC1=CCCCC1)C1CCCN(S(=O)(=O)c2cnc[nH]2)C1 (centres undefined) 4.26%
Cc1cccc(N2CCN(C(=O)CCc3nc4ccccc4[nH]3)CC2C)c1 (centres undefined) 2.72%
COCc1c(C(=O)OCC(=O)c2c(N)n(CC(C)C)c(=O)n(C)c2=O)oc2ccccc12 -3.99%
C=CCn1c(N)c(C(=O)NCc2cccnc2)sc1=S -0.483%
O=C1NC[C@@H](c2ccccc2)OC(=O)[C@@H](Cc2ccc(F)cc2)CC/C=C/C[C@@H]1CC(=O)N(CCO)Cc1ccccc1 1.12%
O=C(CSCCO)Nc1cccc2ccccc12 -2.29%
CCO[C@H]1OC(C(=O)N2CCCCCCC2)=C[C@@H](c2ccc(C(F)(F)F)cc2)[C@@H]1CCCO 2.48%
CCOC(=O)N1CCC(NC(=O)c2ccc(OC)c(CN3CC(=O)N4CCCC4C3=O)c2)CC1 (centres undefined) -1.63%
N=C1C(c2nc3ccccc3c(=O)[nH]2)=C(O)CN1CCc1ccccc1 0.0409%
O=C1Nc2ccc(S(=O)(=O)N3CCCCCC3)c3cccc1c23 -0.6%
O=C(CCNc1cccc(Cl)c1)c1ccco1 -4.03%
CCN(CC)S(=O)(=O)c1ccc(-c2nnc(SCC(=O)Nc3ccc4c(c3)OCO4)o2)cc1 -22%
Cc1ccccc1NC(=O)CSc1nnc(-c2ccco2)c(-c2ccco2)n1 -11.5%
Cc1ccc(C(=O)CSc2nnc(CNc3nc(-c4ccccc4)cs3)n2C)cc1 -6.56%

Potency, active:
C#CCOCCOCCOCCNc1nc(N2CCN(C(=O)CCCCCCCCCCNC(=O)[C@H](CCCCN)n3cc(CCO)nn3)CC2)nc(N2CCN(C(=O)CCCCCCCCCCNC(=O)[C@H](CCCCN)n3cc(C[C@@H](C)CC)nn3)CC2)n1 8.26 µM
C#CCOCCOCCOCCNc1nc(N2CCN(C(=O)CCCCCCCCCCNC(=O)[C@H]([C@@H](C)CC)n3cc(CCCCCN)nn3)CC2)nc(N2CCN(C(=O)CCCCCCCCCCNC(=O)[C@H](CCCCN)n3cc(CCCC(=O)O)nn3)CC2)n1 13.1 µM
C#CCOCCOCCOCCNc1nc(N2CCN(C(=O)CCCCCCCCCCNC(=O)[C@@H](CCSC)n3cc(CCO)nn3)CC2)nc(N2CCN(C(=O)CCCCCCCCCCNC(=O)[C@H](CCCN=C(N)N)n3cc(C[C@@H](C)CC)nn3)CC2)n1 13.1 µM
O=C(O[C@@H]1OC2COC(=O)c3cc(O)c(O)c(O)c3-c3c(cc(O)c(O)c3O)C(=O)O[C@@H]([C@H]1O)[C@@H]2O)c1cc(O)c(O)c(O)c1 16.5 µM
CCOc1cc(/C=C2\C(=O)N(c3nc(-c4ccc(Br)cc4)cs3)N=C2c2ccccc2)ccc1O 4.65 µM
